Bioassay records (PubChem)
Most compounds without a hit are left out; they make up all but 2.9% or so of the library.
Nrf2 block – blocks Nrf2 signaling; A549 ARE-Fluc reporter, luciferase luminescence, 18-24 h; Potency, µM (doses to about 46 µM), usual class: inhibitors; hit rate 2.1% among 360,000; AID 504444; also: nearly all actives have a fitted effect of over 60% in size
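Two sequential reads on A549 ARE_Fluc cells exposed to compound for 18-24 h: a CellTiter-Fluor fluorescence read for viability, then a luciferase luminescence read for Nrf2/ARE activity.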
Nrf2 ARE act – Nrf2 pathway activation; AID 624171; AREc32 ARE-luciferase reporter (MCF7-derived line), luminescence, 24 h; hit rate 0.31% among 410,000; Potency, µM (doses to about 46.1 µM), actives largely listed as activators; also: nearly all actives have a fitted effect of over 65% in size
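Quantitative high-throughput format: AREc32 reporter cells, 1000 per well, received compound by pin transfer and were incubated 24 hr at 37 deg C, 5% CO2, before Steady-Glo luminescence detection.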
ATXN2 expr inh – inhibitors of ATXN2 expression; HEK-293 ATXN2-luciferase reporter, luminescence, 24 h; Potency, µM (top dose mostly 57 µM), usual class: inhibitors; hit rate 0.72% among 360,000; AID 1745845; also: nearly all actives have a fitted effect of over 55% in size
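ATXN2-luciferase reporter cells (luciferase flanked by upstream and downstream ATXN2 gene portions) were treated 24 h at 37 °C with compounds at up to 57 uM. SteadyGlo luminescence gave expression; GF-AFC fluorescence gave viability.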
A549 viability – A549 cytotoxicity, counter-screen for Nrf2 inhibitors. A549 ARE-Fluc cells, CellTiter-Fluor viability, 18-24 h. Potency, µM (series often up to 46 µM), actives largely listed as inhibitors. hit rate 0.16% among 390,000
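A549 ARE-Fluc cells in 5% FBS OPTI-MEM, 5000 cells/well, rested 2 h then exposed to compounds in concentration-response for 18-24 h at 37 °C. Viability by CellTiter-Fluor fluorescence (Ex 405/Em 525) after 30 min; luciferase luminescence (BugLite, 15 min, RT) read afterwards.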
ATXN viability – reduces viability in counter-screen for ATXN expression inhibitors | S2 cells (HEK-293 line with an ATXN2-luciferase reporter) viability, CellTiter-Fluor protease fluorescence, 24 h | Potency, µM (top dose mostly 56.7 µM), usual class: cytotoxic | hit rate 0.49% among 400,000 | AID 651635; also: nearly all actives have a fitted effect of over 40% in size
Numbers stand for hits; n = inactive; u = inconclusive; x = no result given; [ ] = dose if it differs, or a comment. Calls follow the shape of the dose curve; as a rule, active = well fitted curve in the direction sought with a large enough effect; inconclusive = small, poorly fitted or top-dose-only effect, or another doubt; inactive = no such curve, though single readings can be large; an effect the other way counts as inactive or inconclusive.

SMILES | Nrf2 block | Nrf2 ARE act | ATXN2 expr inh | A549 viability | ATXN viability
C=C(C)CN=c1scc(C)n1/N=C/c1ccco1 | n | 13µM | n | n | n
CN(C)c1cccc(C(=O)N/C=C/n2cnc3cc(C(F)(F)F)ccc32)c1 | n | n | n | n | n
Cc1cccc(NC(=O)CN2CCc3cc4c(cc3C2C)OCCCO4)c1 (stereo unspecified) | 23µM | n | n | n | n
c1coc(CSc2ncnc3c2oc2ccccc23)c1 | u | 4.5µM | n | n | n
O=S(=O)(c1ccc(Cl)cc1)N1CCCC1c1nc(-c2ccc(Cl)cc2)no1 (stereo unspecified) | n | n | n | n | n
COc1cc(OC)c2c(OC)cccc2n1 | n | n | n | n | x
CC12C=CC(=O)C=C1CCC1C2C(=O)CC2(C)C1CCC2(O)C(=O)CO (stereo unspecified) | 0.291µM | n | n | n | n
O=C(NC1CCCCC1)C(c1cccnc1)N(C(=O)CCl)c1ccccc1Cl (stereo unspecified) | u | u | n | n | n
CCc1nc2ccc(C(=O)Nc3cc(-c4ccccc4)ccc3OC)cn2c1N(C)C(=O)c1cccc(OC)c1 | x | n | n | x | n
Cc1cccc(NC(=O)CN2C(=O)C(c3ccc(F)cc3)=NC23CCCCCC3)c1C | 23µM | n | x | n | x
CCOC(=O)Cn1nc(C)c(NC(=O)COc2ccccc2)c1C | n | n | n[11.3 µM] | n | n
CCN(CC)C(=O)c1nc(-c2cccc3ccccc23)no1 | x | n | x | x | n
CCOc1ccc(-c2cc(CCCC(=O)NCc3cccnc3)no2)cc1 | n | n | n | n | u
